# From PubChem
# SENP6 inh = inhibitors of human SENP6 protease; Recombinant SENP6 catalytic domain, aminoluciferin luminescence; inhibition, % at 10 µM; hit rate 1.8% among 330,000; AID 2599;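 active means inhibition above about 50% at the single tested dose, limit read from the data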;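 further: plate controls were DMSO wells with enzyme for no effect and DMSO wells lacking enzyme for full effect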
# Target sequence (Q9GZR1 628-1112 limits assumed): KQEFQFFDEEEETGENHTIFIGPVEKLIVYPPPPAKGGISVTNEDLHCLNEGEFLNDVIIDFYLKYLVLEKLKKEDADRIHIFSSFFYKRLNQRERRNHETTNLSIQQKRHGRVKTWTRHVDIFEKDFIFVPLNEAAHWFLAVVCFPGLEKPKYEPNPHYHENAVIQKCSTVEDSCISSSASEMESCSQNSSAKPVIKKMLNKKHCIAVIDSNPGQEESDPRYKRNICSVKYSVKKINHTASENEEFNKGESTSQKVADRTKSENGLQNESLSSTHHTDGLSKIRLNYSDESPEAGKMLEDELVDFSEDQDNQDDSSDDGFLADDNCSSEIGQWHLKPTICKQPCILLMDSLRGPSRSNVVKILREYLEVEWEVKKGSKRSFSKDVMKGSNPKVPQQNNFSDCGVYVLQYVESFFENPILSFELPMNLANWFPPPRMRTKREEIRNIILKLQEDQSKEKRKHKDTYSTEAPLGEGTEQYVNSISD
# SENP8 block-1 = inhibitors of human SENP8 protease; Q96LD8; purified SENP8, Z-RLRGG-aminoluciferin cleavage, luminescence; inhibition, % at 10 µM; hit rate 1.2% among 330,000; in the data active means inhibition above about 50%
# SENP7 block = blocks the human protease SENP7. recombinant SENP7, Z-RLRGG-aminoluciferin luminescence, 40 min. inhibition, % at 5 µM. hit rate 1.5% among 330,000;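 active means inhibition above about 50% at the single test dose, limit read from the data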;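 further: plate controls were DMSO with enzyme for no effect and no enzyme buffer wells for full effect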
# HSP90 inh = HSP90 refolding inhibition in rabbit reticulocyte lysate. hit rate 0.91% among 290,000. luciferase refolding luminescence, 3 h. inhibition, % at 5.6 µM;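 active means inhibition above the screen-wide mean plus 3 SD, computed separately per campaign, cut at about 16% in these data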;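 further: 0% = DMSO wells and 100% = 60 µM geldanamycin wells; inhibitors lower the luminescence because luciferase stays unfolded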
# SENP8 block-2 = blocks human SENP8 cleavage of Nedd8 substrate; inhibition, % at 20 µM; recombinant SENP8, Nedd8 substrate fluorescence; AID 602440; hit rate 0.64% among 360,000; in the data active means inhibition mostly above about 40%, no sharp cut-off; inactive means mostly below about 27%
# * hit, by the source's call; i = inactive; . = not tested or not shown. Rows were chosen to be rich in hits. Some 2.7% of all compounds tested hit in one or more screens of this group.
SMILES,SENP6 inh,SENP8 block-1,SENP7 block,HSP90 inh,SENP8 block-2
Cc1nc(-c2ccccc2)sc1-c1ccn[nH]1,61*,47,56*,7,-391
CN(C)CCCN(C(=O)c1ccc(S(=O)(=O)N2CCc3ccccc32)cc1)c1nc2ccc(Cl)cc2s1,-19,-4,-12,16*,11
COc1ccc(Cc2nc3ccc(C(=O)NCC4COCCO4)cc3o2)cc1 (stereo not drawn),-9,9,3,-1,8
Cc1c(N=Cc2ccc(Br)s2)cccc1[N+](=O)[O-],-9,-12,-5,-3,16
CCOC(=O)[C@@H]1[C@H]2COc3ccccc3[C@@H]2N2C(=O)N(c3cccc(Cl)c3)C(=O)[C@@]12C,3,-5,-6,-7,14
O=C(Cc1nc(=O)c2ccccc2s1)Nc1ccccc1,46,2,92*,2,-137
CC(=O)Nc1nonc1-c1nc2ccccc2n1C,13,3,0,-1,-126
Cc1ccc(Nc2ccc([N+](=O)[O-])ccc2=O)cc1,21,6,7,.,43*
O=C(N/N=C/c1ccc(O)c(O)c1)N/N=C/c1ccc(O)c(O)c1,-21,0,8,0,18
Cc1ccccc1-c1nc(CS(=O)CC(=O)NCc2ccc3c(c2)OCO3)c(C)o1 (stereo not drawn),9,3,-5,-5,-8
O=S(=O)(c1ccsc1)N1CC=C(c2ccccc2)CC1,-13,-3,-8,-3,0
CC(=O)Oc1cccc(/C=C2\C=C(c3ccc(C)cc3)OC2=O)c1,3,-12,-4,5,-63
Cc1c(C)n(CCc2ccccc2)c2ncnc(NCCCO)c12,-28,-4,-7,-3,12
O=C1OC(/C(=C\Nc2cc(Cl)ccc2O)[N+](=O)[O-])c2ccccc21 (stereo not drawn),5,-4,-8,38*,28
COC(CNc1ncnc2sc(-c3ccccc3)cc12)OC,13,7,0,0,-301
CCOCc1nnc(NC(=O)c2ccco2)s1,-9,1,3,6,4
Nc1cc(=O)[nH]c(N)n1,-10,3,17,.,0
N#C/C(=N\Nc1ccc(Cl)cc1)C(N)=S,33,16,-32,2,46*
O=C(C1CCN(c2nnc(-n3cccc3)s2)CC1)N1CCOCC1,5,-2,-1,-2,11
CC(/C=N/N1CCN(c2ccccn2)CC1)=C\c1ccccc1,59*,31,63*,-1,2
Cc1nc(-c2ccc(Br)cc2)ccc1C(=O)O,75*,30,20,1,14
Cc1nn(-c2ccccc2)c(Cl)c1/C=N/NC(=O)c1ccn[nH]1,17,23,38,17*,7
Cc1ccc(-c2cn3nc(C)c(C)nc3n2)cc1,16,53*,8,1,-292
CCC(=O)Nc1nc(C)c(-c2csc(Nc3ccc(C(=O)O)cc3)n2)s1,17,15,1,-6,-259
C/C(=N\NC(=O)c1ccc(Br)cc1)C1C(=O)c2ccccc2C1=O,97*,94*,57*,-1,18
SMILES,SENP6 inh,SENP8 block-1,SENP7 block,HSP90 inh,SENP8 block-2
Cc1ccc(CNc2nc(N)c([N+](=O)[O-])c(Nc3cccc(F)c3)n2)cc1,-3,-3,3,1,12
O=C(O)C1CCCN1S(=O)(=O)c1ccc(Cl)c(Cl)c1 (stereo not drawn),-11,-4,-2,-2,-237
CCCOc1ccc(N)cc1N,-4,52*,39,-3,-44
CC(c1ccco1)N(C(=O)COc1ccc(Cl)cc1Cl)c1ccccn1 (stereo not drawn),-1,6,-3,42*,9
COc1cccc2c1C(=O)c1c(O)c3c(c(O)c1C2=O)C[C@@](O)(C(=O)CO)C[C@@H]3O[C@H]1C[C@H](N)[C@@H](O)[C@H](C)O1,9,5,10,.,52*
O=C1C(Cl)=C(N2CCN(c3ccccc3[N+](=O)[O-])CC2)C(=O)c2ccccc21,.,.,.,-1,61*
CCOC(=O)c1sc(NC(=O)c2ccc(S(=O)(=O)N(C)C)cc2)nc1C,-10,-25,23,-3,-41
CC(C)(C)OC(=O)CN1C(=O)S/C(=C\c2ccc(-c3cccc(C(=O)O)c3)o2)C1=O,78*,68*,9,-6,.
O=[N+]([O-])c1ccc(Cl)c2c1C1C=CCC1C(c1ccccn1)N2 (stereo not drawn),9,-6,0,-2,42*
Cc1ccc(S(=O)(=O)NCc2nnnn2-c2ccc(F)cc2)cc1,.,.,.,.,1
O=C(CSc1nnc(NC(=O)c2ccccc2Cl)s1)Nc1ccc2c(c1)oc1ccccc12,37,32,82*,-7,.
Cc1ccc(S(=O)(=O)Nc2ccc(-c3cn4ccc(C)cc4n3)cc2)cc1,-3,0,3,3,-186
CCc1cc(=O)oc2c3c(cc(OCC(=O)NCc4ccco4)c12)OC(C)(C)CC3,1,-8,11,6,-197
Cc1ccc(-c2cc(-c3ccccc3Cl)[nH]n2)c(O)c1,45,28,46,-1,14
COc1cc(SC)ccc1C(=O)Nc1ccon1,-14,-10,-6,3,8
Nc1ccc(O)c2c1C(=O)c1ccccc1C2=O,4,5,3,2,65*
Cn1c(CCNC(=O)c2ccco2)nc2ccccc21,-4,5,-4,.,14
N/C(=N\OC(=O)c1ccc(=O)n(Cc2ccccc2)c1)c1ccccn1,-10,-6,-8,-1,0
CCCS(=O)(=O)NC(=O)C1(C)CCCN(C(=O)COCc2ccccc2)C1 (stereo not drawn),.,.,.,.,25
COc1ccccc1C(=O)Nc1ccc(Oc2ncnc3sc(-c4ccccc4)cc23)cc1,-4,-5,3,0,-63
Cc1ccnc(NC(=O)/C=C/c2ccccc2[N+](=O)[O-])c1,39,69*,78*,2,.
O/N=C/c1ccc(OCc2ccccc2F)c(Cl)c1,92*,80*,75*,-3,11
O=C(O)CSc1ccc(NC(=O)Nc2ccccc2F)cc1,-5,95*,98*,2,15
O=c1c2cc(Cl)ccc2nc(-c2ccc(Cl)c(Cl)c2)n1O,59*,15,9,8,-19
O=[N+]([O-])c1ccccc1-c1ccc(C(=S)N2CCCCC2)o1,52*,38,11,10,4
COc1ccc(-c2cc3c(=O)n(CC(=O)NCc4ccccc4OC)ncn3n2)cc1,2,5,6,-1,-136
CCOC(=O)c1ccc(N=Nc2c(C)c(C#N)c(O)[nH]c2=O)cc1,92*,94*,98*,2,25
Cc1ccc(C(C)C)cc1C(=O)CC1(O)C(=O)N(C)c2ccccc21 (stereo not drawn),-19,-5,-8,0,19
O=C(CSc1ccc(Cl)cc1)Nc1ccccc1Oc1ccccc1,7,8,6,5,23
